The supplement of paper PMC10338343
± gives the standard deviation.

Key:
[1] = test system: MILI (PIWIL2) piRISC loaded with piRNA #1 (26 nt); assay: pre-steady-state target cleavage rate (min^-1); guide: piRNA #1 5'p-UGAGGUAGUAGGUUGUAUAGUAUCCA; higher = faster piRNA-guided slicing of the target; conditions: auxiliary factor: 500 nM mouse GTSF1
Method in brief: (§1)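 Using HEPES–potassium acetate buffer at 33 °C, 1 nM active affinity-purified piRISC with a single synthetic guide was mixed with 0.1 nM transcribed, DNA-blocked target RNA library for 0–8 or 0–960 min, with or without 500 nM GTSF1 partner protein. Uncleaved targets were sequenced and normalised to depth and to weakly complementary targets, and three trials were pooled with k3 capped at 0.0001 min^-1. A burst-and-steady-state fit gave the pre-steady-state cleavage rate.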

[2] = test system: EfPiwi piRISC loaded with piRNA #1 (26 nt); assay: pre-steady-state target cleavage rate (min^-1); auxiliary factor: 500 nM Ephydatia muelleri Gtsf1; guide: piRNA #1 5'p-UGAGGUAGUAGGUUGUAUAGUAUCCA; MIWI and MILI are mouse PIWI proteins and EfPiwi is from a freshwater sponge; tags in brackets are library labels; higher = faster piRNA-guided slicing of the target
Method in brief: as §1

Sequence | pre-steady-state target cleavage rate [1] | pre-steady-state target cleavage rate [2]
GGAGAGGAUACUUUACAUCCUACUACCUCA | 0.253 ± 0.016 | 0.00455 ± 0.0027
GGAGACGAUACUAUACAACCUACUACGUGA | 0.0822 ± 0.021 | 0.00515 ± 0.0026
GGAGUGCAUACUAUACAACCUACUACCACA | 0.124 ± 0.013 | 0.00342 ± 0.0028
GGAGACGAUACUAUACAACCUACUUCCUGA | 0.00812 ± 0.005 | 0.00342 ± 0.002
GGAGUGGAAACUAUACAACCUACUACCUGA | 0.105 ± 0.023 | 0.00283 ± 0.0023
GGAGACGAUUCUAUACAAGCUACUACCUCA | 0.239 ± 0.01 | 0.00369 ± 0.003
GGAGUGGAGACUAUACAACCUACUACCUCA | 0.212 ± 0.029 | 0.0807 ± 0.031
GGAGAGGAUACUAUACAACCUACUACCAUCA | 0.0616 ± 0.0087 | 0.00705 ± 0.0029
GGAGACCAUACUACUACAACCUACUACCUCA | 0.137 ± 0.015 | 0.0205 ± 0.0057
GGAGAGGAUACUAUACAACGUACUAGCUCA | 0.00413 ± 0.0037 | 0.0029 ± 0.0015
GGAGACGAUAACUAUACAACCUACUACCUCA | 0.116 ± 0.0099 | 0.0617 ± 0.023
GGAGACGAUACUAUACAAACUACUACCUCA | 0.245 ± 0.015 | 0.00656 ± 0.0025
GGAGACCUAUCUAGUACAACCUACUACCUCA | 0.0316 ± 0.0066 | 0.00434 ± 0.0035
GGAGACGAUACUAUAUCAACCUACUACCUCA | 0.123 ± 0.013 | 0.0198 ± 0.0082
GGAGACCAUACUAUUCAACCUACUACCUGA | 0.114 ± 0.018 | 0.00313 ± 0.0026
GGAGACCAUACUAUACAAGCUACUACGUCA | 0.139 ± 0.022 | 0.00359 ± 0.0023
GGAGACGUUUCUAUACAACCUACUACCUCA | 0.105 ± 0.013 | 0.0117 ± 0.0062
GGAGUGGAUACUAUACAACCAACUACCACA | 0.00424 ± 0.0025 | 0.00391 ± 0.0018
GGAGUGGAUACUAUAGAACCUACUACGUCA | 0.0161 ± 0.0041 | 0.00205 ± 0.0016
GGAGACCAUACUAUACAACCUACUUCGUCA | 0.112 ± 0.029 | 0.00491 ± 0.0039
GGAGUGGAAACUAUACUACCUACUACCUCA | 0.193 ± 0.016 | 0.00676 ± 0.0042
GGAGAGGAUACUAUACUACGUACUACCUCA | 0.0192 ± 0.0028 | 0.00407 ± 0.0022

Sequence | pre-steady-state target cleavage rate [1] | pre-steady-state target cleavage rate [2]
GGAGACCUUACUAUAACAACCUACUACCUCA | 0.134 ± 0.013 | 0.00893 ± 0.0047
GGAGACGAUACUAAACAUCCUACUACCUCA | 0.267 ± 0.021 | 0.00359 ± 0.0026
GGAGUGGAUACUAUACAACGUACUACCACA | 0.0255 ± 0.0047 | 0.00371 ± 0.00099
GGAGUGGAUACUUUACUACCUACUACCUCA | 0.16 ± 0.01 | 0.00437 ± 0.0036
GGAGAGGAUACUAUACAACCUACUACCUCU [g2:g25:cont:t1U] | 0.238 ± 0.025 | 1.56 ± 0.47
GGAGACGAUAGAAUACAACCUACUACCUCA | 0.137 ± 0.013 | 0.00812 ± 0.0043
GGAGUGGAUACUAUACAUGGUACUACCUCA | 0.00713 ± 0.0016 | 0.00303 ± 0.0028
GGAGAGGAUACUAUAGAACCUACUAGCUCA | 0.00752 ± 0.0035 | 0.00254 ± 0.0018
GGAGAGGAUACUAUACAACCACUACCUCA | 0.00782 ± 0.0025 | 0.00549 ± 0.0026
GGAGAGGAUACUAUAGAACCUACUACGUCA | 0.0326 ± 0.0058 | 0.00228 ± 0.0021
GGAGACCUAUCUAUACAACCUACUACCUCC [g2:g20:cont:t1C] | 0.106 ± 0.011 | 0.0049 ± 0.0034
GGAGACCUAUGAAUCACAACCUACUACCUCA | 0.0111 ± 0.0034 | 0.00389 ± 0.0034
GGAGACCAAACUAUACAACCUACUACCUGA | 0.133 ± 0.045 | 0.00429 ± 0.0028
GGAGACCAUACUAUACAACCUACUACAUCA | 0.0875 ± 0.011 | 0.00692 ± 0.004
GGAGACGAUACUAGACAACCUACUACCUCA | 0.171 ± 0.013 | 0.00452 ± 0.0029
GGAGAGGAUACCUAUACAACCUACUACCUCA | 0.123 ± 0.027 | 0.0826 ± 0.033
GGAGACCAUACGUAUACAACCUACUACCUCA | 0.212 ± 0.035 | 0.159 ± 0.064
GGAGACCUAACUAUAACAACCUACUACCUCA | 0.0743 ± 0.018 | 0.00912 ± 0.005
GGAGUGGUUACUAUACAACCUACUUCCUCA | 0.0036 ± 0.002 | 0.0027 ± 0.0013
GGAGUGUGAUACUAUACAACCUACUACCUCA | 0.179 ± 0.0087 | 0.0158 ± 0.0069
GGAGACCAUACUAUACAACCUACUACCUCC [g2:g23:cont:t1C] | 0.187 ± 0.017 | 0.0109 ± 0.0042
GGAGACCUUACUAUCACAACCUACUACCUCA | 0.143 ± 0.016 | 0.00983 ± 0.0039

Sequence | pre-steady-state target cleavage rate [1] | pre-steady-state target cleavage rate [2]
GGAGACGAAACUAUACAACCUUCUACCUCA | 0.00739 ± 0.0047 | 0.00751 ± 0.0034
GGAGACGAUACUUUACAACCUAGUACCUCA | 0.0601 ± 0.017 | 0.00252 ± 0.0017
GGAGACGAUACUUAUCAACCUACUACCUCA | 0.148 ± 0.013 | 0.00522 ± 0.0041
GGAGUGGAAUCUAUACAACCUACUACCUCA | 0.152 ± 0.0088 | 0.00913 ± 0.0055
GGAGAGGUACUAUACAACCUACUACCUCA | 0.089 ± 0.0084 | 0.00824 ± 0.0048
GGAGAGCAUACUAUACAACCUUCUACCUCA | 0.0105 ± 0.0032 | 0.00445 ± 0.0027
GGAGAGGAUACUAUAGCAACCUACUACCUCA | 0.129 ± 0.012 | 0.0429 ± 0.019
GGAGACCUAACUAUACAACCUAAUACCUCA | 0.0504 ± 0.013 | 0.00511 ± 0.0036
GGAGACCAUUGAAUACAACCUACUACCUCA | 0.0121 ± 0.0038 | 0.00581 ± 0.0033
GGAGACGAUACUAUACAACCUAUCUACCUCA | 0.17 ± 0.017 | 0.00473 ± 0.0019
GGAGAGGAUACUAUACAUCCUACUACCUCA | 0.28 ± 0.023 | 0.0116 ± 0.0055
GGAGACCUAUCUAUACAACCUACUACCUA | 0.0666 ± 0.0086 | 0.00487 ± 0.0042
GGAGAGGUUACAAUACAACCUACUACCUCA | 0.181 ± 0.014 | 0.00504 ± 0.0035
GGAGUGGAUACAAUACAACCUACUACGUCA | 0.0406 ± 0.0063 | 0.0038 ± 0.0016
GGAGUGCUAACUAUACAACCUACUACCUCA | 0.128 ± 0.015 | 0.0117 ± 0.0053
GGAGUCCAUACUAUACAACCUACUACCUCA | 0.181 ± 0.015 | 0.0575 ± 0.019
GGAGAGGAAACUAUUCAACCUACUACCUCA | 0.172 ± 0.021 | 0.013 ± 0.0061
GGAGACGAUACUAUAACAACCUACUACCUCA | 0.142 ± 0.012 | 0.00793 ± 0.0029
GGAGACCUAACUAUACAACCUACUACCUGCA | 0.149 ± 0.034 | 0.0711 ± 0.039
GGAGAGGAUACAAUACAACCUACUACCUCA | 0.172 ± 0.012 | 0.0112 ± 0.005
GGAGAGGAUACUAUACAACCUACAAGCUCA | 0.00476 ± 0.0031 | 0.00284 ± 0.0023
